# Rows were chosen to be rich in hits. Some 1.3% of all compounds tested hit in one or more screens of this group.
# PREPL inhibitor: inhibits the human prolyl oligopeptidase-like enzyme. 0.68% of 320,000 active. inhibition, % at 5.96 µM. Q4J6C6. recombinant PREPL, fluorescence polarization activity-based probe;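 further: 0% = enzyme with DMSO and 100% = wells lacking enzyme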
# PME-1 inh: blocks human protein phosphatase methylesterase 1 | recombinant PME-1, FP-Rh probe fluorescence polarization | inhibition, % at 5.9 µM | 0.53% of 320,000 active | AID 2130;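 active means inhibition above the campaign mean of all compounds plus 3 SD, cut at about 26% in these data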;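 further: competitive labeling of PME-1 active site by serine hydrolase directed probe; 0% = PME-1 with DMSO and 100% = wells lacking PME-1 enzyme; inhibitors block probe labeling so polarization falls and inhibition rises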
# Target sequence (Q9Y570 whole entry, looked up): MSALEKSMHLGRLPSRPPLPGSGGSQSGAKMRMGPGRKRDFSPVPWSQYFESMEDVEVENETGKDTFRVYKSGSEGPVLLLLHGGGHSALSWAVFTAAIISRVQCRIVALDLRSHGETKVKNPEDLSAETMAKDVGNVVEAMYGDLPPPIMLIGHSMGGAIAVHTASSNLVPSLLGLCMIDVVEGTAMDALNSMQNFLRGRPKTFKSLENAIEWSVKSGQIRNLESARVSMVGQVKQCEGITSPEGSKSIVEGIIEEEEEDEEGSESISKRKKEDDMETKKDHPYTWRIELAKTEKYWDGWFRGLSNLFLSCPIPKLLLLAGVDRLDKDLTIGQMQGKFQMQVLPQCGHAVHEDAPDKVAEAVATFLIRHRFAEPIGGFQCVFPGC
# LYPLA1 inh: blocks human lysophospholipase 1, a PME1 counter-screen | O75608 | 0.16% of 320,000 active | recombinant LYPLA1, FP-Rh probe fluorescence polarization | inhibition, % at 5.9 µM;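 active means inhibition above the mean of all tested compounds plus 3 SD, set per campaign, cut at about 14% in these data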;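 further: inhibitors block serine hydrolase probe labeling of LYPLA1 so polarization falls; 0% = enzyme with DMSO and 100% = wells lacking LYPLA1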
# Target sequence (O75608 whole entry, looked up): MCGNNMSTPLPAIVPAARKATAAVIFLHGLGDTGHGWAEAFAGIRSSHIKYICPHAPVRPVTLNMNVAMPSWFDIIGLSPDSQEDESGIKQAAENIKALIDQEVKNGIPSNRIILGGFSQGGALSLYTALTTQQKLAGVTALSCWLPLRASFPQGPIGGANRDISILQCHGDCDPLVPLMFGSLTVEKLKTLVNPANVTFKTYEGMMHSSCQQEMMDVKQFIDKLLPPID
# Fam108B counter: Fam108B inhibition, counter-screen for RBBP9 inhibitors | inhibition, % at 9.51 µM | recombinant Fam108B, FP-Rh probe fluorescence polarization | 0.33% of 300,000 active | AID 1947;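 active means inhibition above the screen mean inhibition plus 3 SD, computed separately per campaign, cut at about 18% in these data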;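 further: inhibitors lower polarization as less probe binds the enzyme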
# LYPLA2 inh: counter-screen for PME1 inhibitors: inhibitors of human LYPLA2; recombinant LYPLA2, FP-Rh probe fluorescence polarization; inhibition, % at 5.9 µM; 0.38% of 320,000 active; AID 2177;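 active means inhibition above the screen-wide mean plus 3 SD, limit set per campaign, cut at about 26% in these data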;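 further: 0% = LYPLA2 with DMSO and 100% = wells lacking LYPLA2 enzyme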
# PREPL inh cf: human PREPL inhibition, confirmation; shares compounds with PREPL inhibitor; recombinant PREPL, fluorescence polarization activity probe; inhibition, % at 5.96 µM; 67% of 2,000 active; AID 2803;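 further: 0% = protein with DMSO and 100% = wells lacking protein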
# * = called active by the depositor; nt = not tested or not shown. Unless noted, no stated cut-off is given here; in the data, active means inhibition above about 43%; inactive means the rest.
SMILES,PREPL inhibitor,PME-1 inh,LYPLA1 inh,Fam108B counter,LYPLA2 inh,PREPL inh cf
COC(=O)c1ccc(NC(=O)CCN2C(=O)NC(C)(C)C2=O)cc1,11,-2,-3,nt,1,nt
C/C(N)=C(/C#N)C(=O)CN1CCCCC1,0,0,3,1,8,nt
Cc1ccccc1-c1ccc(Nc2ccc(N3CCOCC3)cc2)nn1,59*,-6,-1,0,-4,53*
Cc1ccc(C2(C)NC(=O)N(CC(=O)Nc3ccc4[nH]c(=O)[nH]c4c3)C2=O)cc1 (stereo not drawn),46*,3,-3,4,7,37
COC(=O)c1cc(C(=O)NCc2ccc3c(c2)OCO3)cc([N+](=O)[O-])c1,10,7,2,-4,7,nt
COc1ccc(/C=N/Nc2cc(C)nc3c(C)cccc23)cc1,48*,-11,-2,2,-3,47*
Cc1cc(C)c(NC(=O)COC(=O)c2ccncc2)c(C)c1,26,nt,nt,nt,nt,nt
COc1ccc2cc(C(=O)C3CCCN(C(=O)c4cccnc4)C3)ccc2c1 (stereo not drawn),45*,-3,-1,0,0,39
O=C(COc1ccccc1)NNc1c2ccccc2nc2ccccc12,46*,17,0,10,-3,39
COCCSc1ccccc1C(=O)NCc1ccco1,24,10,-4,9,-1,nt
CCOc1ccc(NC(=S)NC(=O)c2c(Cl)cnn2CC)c([N+](=O)[O-])c1,6,-1,0,0,-3,nt
COc1ccc(C2CC(c3cccc(C)c3)n3nc(N)nc3N2)cc1 (stereo not drawn),55*,-1,5,1,9,59*
CCCc1nnc(SCC(=O)Nc2nnc(CC)s2)n1CC1CCCO1 (stereo not drawn),4,0,2,-1,-6,nt
Nc1nc2n(n1)C(c1ccccc1)CC(c1ccc(F)cc1)N2 (stereo not drawn),43,0,2,-5,-3,nt
COc1cc(/C=N/NC(=O)/C(=C\c2ccc3c(c2)OCO3)NC(=O)c2ccccc2)ccc1O,10,11,0,6,2,nt
CC(O)C1CCC2C3CC[C@H]4CC(O)CCC4(C)C3CC3(OCCO3)C12C (stereo partly drawn),6,1,4,-3,5,nt
COc1cc(/C=N\n2nnnc2N)ccc1OCc1ccc(F)cc1,31,-3,-3,0,-3,nt
CCN(CC(=O)NCc1ccc(F)cc1)C(=O)Cc1ccc(OC)cc1,-1,0,0,0,3,nt
CCC(=O)Nc1ccc(S(=O)(=O)Nc2ccc(Cl)nn2)cc1,2,1,-5,1,-7,nt
Cc1ccccc1OCC(=O)Nc1ccc(N2CCN(C(=O)c3ccco3)CC2)cc1,58*,0,6,6,3,48*
Nc1[nH]n2c(=O)c3c(nc2c1N=Nc1ccccc1)CCCC3,64*,5,5,1,-4,60*
C=CCN1C(=O)C(CC(=O)Nc2ccccc2)N(Cc2ccccn2)C1=S (stereo not drawn),1,-5,1,-1,3,nt
COCc1nc2ccccc2n1Cc1c(F)cccc1Cl,-18,-3,3,0,-4,nt
CS(=O)(=O)NCCC1=CCCCC1,-4,1,5,3,10,nt
CN(C(=O)COC(=O)CCC1CCCCC1)c1c(N)n(Cc2ccccc2)c(=O)[nH]c1=O,-4,-4,0,-2,2,nt
SMILES,PREPL inhibitor,PME-1 inh,LYPLA1 inh,Fam108B counter,LYPLA2 inh,PREPL inh cf
Clc1ccc(Nc2nc(-c3ccncc3)cs2)cc1,11,5,4,-2,12,nt
CCCN(C(=O)/C=C/c1ccc(S(=O)(=O)N(CC)CC)cc1)C1CCS(=O)(=O)C1 (stereo not drawn),2,nt,nt,nt,nt,nt
CCN1CCCC1CNC(=O)c1ccc2c(c1)NC(=O)/C(=C\c1ccc(OC)c(OC)c1)S2 (stereo not drawn),56*,10,10,4,-5,61*
C#CCOCCOCCOCCNc1nc(N2CCN(C(=O)C(Cc3ccc(O)cc3)n3cc(C(N)CC(C)C)nn3)CC2)nc(N2CCN(C(=O)C(Cc3cc4ccccc4[nH]3)n3cc(C(N)Cc4ccc(O)cc4)nn3)CC2)n1 (stereo not drawn),52*,-1,-8,-1,-4,51*
COc1ccc(C2c3ccc4ccccc4c3Oc3ncn(CCN4CCOCC4)c(=N)c32)cc1OC (stereo not drawn),46*,4,-6,-2,-1,36
CCN1CCN(c2ccc(NC(=O)COc3ccc(Cl)cc3C)cc2)CC1,43*,nt,nt,nt,nt,53*
NC(=O)CC(NC(=O)Cc1cccc2ccccc12)c1ccc(NCCCN2CCCC2=O)c([N+](=O)[O-])c1 (stereo not drawn),24,1,-1,-6,0,nt
C#CCOCCOCCOCCNc1nc(N2CCN(C(=O)CCCCCCCCCCNC(=O)Cn3cc(CCCCCN)nn3)CC2)nc(N2CCN(C(=O)CCCCCCCCCCNC(=O)[C@@H](CCC(=O)O)n3cc(CCCCCN)nn3)CC2)n1,44*,1,1,-3,5,35
CC1CC(C)(C)CC2(C1)NC(=O)N(CC(=O)Nc1ccc3[nH]c(=O)[nH]c3c1)C2=O (stereo not drawn),49*,-3,-3,nt,-4,38
O=C(C1=C[C@H](c2ccccc2)C[C@H](OCc2ccc(CO)cc2)O1)N1CCN(Cc2ccccc2)CC1,35,0,1,-1,-3,nt
CN(CC(=O)Nc1ccccc1Cl)C(=O)COC(=O)CCN1C(=O)C2CC=CCC2C1=O (stereo not drawn),-5,-9,-3,-1,1,nt
COc1ccc(NC(=O)CSc2nc3c(c(-c4cccs4)c2C#N)CN(C)CC3)cc1OC,44*,6,0,5,12,17
Cc1ccc(C(=O)OCC(=O)N(CC(C)C)c2c(N)n(Cc3ccccc3)c(=O)[nH]c2=O)s1,7,-3,2,0,7,nt
O=C(NNC(=S)NC(=O)c1ccccc1[N+](=O)[O-])c1ccccc1[N+](=O)[O-],-6,-5,3,2,1,nt
COc1cc2nc(Nc3ccc(C)c(C)c3)nc(N)c2cc1OC,52*,18,-2,5,1,51*
Cc1cccc(OCC(=O)Nc2ccc(N3CCN(C(=O)c4ccccc4)CC3)cc2)c1,55*,2,-1,3,2,58*
CC(=O)NC1(C(F)(F)F)C(=O)NC(C)=C1C#N (stereo not drawn),2,1,3,1,2,nt
O=C(c1ccccc1)N1CCC(c2nc3c(nnn3Cc3ccccc3Cl)c(=O)[nH]2)CC1,16,21,-3,6,2,nt
